# From PubChem BioAssay AID1159580 (chemical genetic matrix, 2015)
# Out of some 5,500 compounds screened, about 2,000 (36%) were called active. Not shown: some 18% with an inconclusive outcome. The list shows a part of the results. Values without a mark were called inactive. Rule as the data show it: active = normalized growth mostly below about 0.91 (no sharp cut-off); inconclusive = no clear call, values can overlap the other calls; inactive = mostly above about 0.92.
# Assay: chemical genetic growth profiling, strain panel (AID 1159580);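 also: tested at 20 µM; growth read once vehicle control cultures reached saturation at 30 °C; 1 = growth at the plate median or of vehicle wells; lower values mean less growth of the strain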
# Details: growth OD
smiles,measurement,setting,value
CC1CCCC(C)N1NC(=O)c1ccc(Cl)c(S(N)(=O)=O)c1 (stereo unspecified),normalized growth,"S. cerevisiae deletion strains, locus YKL009W, strain mrt4, hits give low values",0.973
same,normalized growth,"S. cerevisiae deletion strains, locus YKL068W, hits give low values",0.992
same,normalized growth,"S. cerevisiae deletion strains, locus YKL085W, strain MDH1 (second series), hits give low values",0.987
same,normalized growth,"S. cerevisiae deletion strains, locus YKL085W, strain MDH1, hits give low values",0.987
same,normalized growth,"S. cerevisiae deletion strains, locus YKL160W, strain elf1, hits give low values",0.995
same,normalized growth,"S. cerevisiae deletion strains, locus YKL190W, strain CNB1, hits give low values",0.99
same,normalized growth,"S. cerevisiae deletion strains, locus YKR001C, strain vps1, hits give low values",1
same,normalized growth,"S. cerevisiae deletion strains, locus YKR026C, strain gcn3, hits give low values",0.999
same,normalized growth,"S. cerevisiae deletion strains, locus YKR091W, strain srl3, hits give low values",1.02
same,normalized growth,"S. cerevisiae deletion strains, locus YLL001W, strain dnm1, hits give low values",1.01
same,normalized growth,"S. cerevisiae deletion strains, locus YLL026W, hits give low values",1.02
same,normalized growth,"S. cerevisiae deletion strains, locus YLL041C, strain sdh2, hits give low values",0.998
same,normalized growth,"S. cerevisiae deletion strains, locus YLR027C, strain aat2, hits give low values",1.03
same,normalized growth,"S. cerevisiae deletion strains, locus YLR039C, strain RIC1, hits give low values",0.989
same,normalized growth,"S. cerevisiae deletion strains, locus YLR058C, strain SHM2, hits give low values",0.99
same,normalized growth,"S. cerevisiae deletion strains, locus YLR102C, strain apc9, hits give low values",0.996
same,normalized growth,"S. cerevisiae deletion strains, locus YLR113W, strain HOG1, hits give low values",0.993
same,normalized growth,"S. cerevisiae deletion strains, locus YLR221C, strain rsa3, hits give low values",1.04
same,normalized growth,"S. cerevisiae deletion strains, locus YLR258W, strain gsy2, hits give low values",0.998
same,normalized growth,"S. cerevisiae deletion strains, locus YLR262C, strain YPT6 (second series), hits give low values",1.01
same,normalized growth,"S. cerevisiae deletion strains, locus YLR262C, strain YPT6, hits give low values",0.997
same,normalized growth,"S. cerevisiae deletion strains, locus YLR268W, strain sec22, hits give low values",0.933
same,normalized growth,"S. cerevisiae deletion strains, locus YLR320W, strain mms22, hits give low values",1.02
same,normalized growth,"S. cerevisiae deletion strains, locus YLR330W, strain CHS5, hits give low values",0.989
same,normalized growth,"S. cerevisiae deletion strains, locus YLR342W, strain FKS1 (second series), hits give low values",1.06
same,normalized growth,"S. cerevisiae deletion strains, locus YLR342W, strain FKS1, hits give low values",1.01
same,normalized growth,"S. cerevisiae deletion strains, locus YLR357W, strain rsc2, hits give low values",1.05
same,normalized growth,"S. cerevisiae deletion strains, locus YLR370C, strain arc18, hits give low values",1.01
same,normalized growth,"S. cerevisiae deletion strains, locus YLR371W, strain rom2, hits give low values",1
same,normalized growth,"S. cerevisiae deletion strains, locus YLR384C, strain iki3, hits give low values",1.01
same,normalized growth,"S. cerevisiae deletion strains, locus YLR418C, strain cdc73, hits give low values",1.01
same,normalized growth,"S. cerevisiae deletion strains, locus YML016C, strain PPZ1, hits give low values",0.991
same,normalized growth,"S. cerevisiae deletion strains, locus YML032C, strain rad52, hits give low values",0.975
same,normalized growth,"S. cerevisiae deletion strains, locus YML120C, strain ndi1, hits give low values",1.01
same,normalized growth,"S. cerevisiae deletion strains, locus YML124C, strain tub3, hits give low values",0.988
same,normalized growth,"S. cerevisiae deletion strains, locus YMR058W, strain fet3, hits give low values",1.03
same,normalized growth,"S. cerevisiae deletion strains, locus YMR078C, strain ctf18, hits give low values",1.01
same,normalized growth,"S. cerevisiae deletion strains, locus YMR125W, strain sto1, hits give low values",1.01
same,normalized growth,"S. cerevisiae deletion strains, locus YMR129W, hits give low values",1.02
same,normalized growth,"S. cerevisiae deletion strains, locus YMR205C, strain PFK2, hits give low values",0.992
same,normalized growth,"S. cerevisiae deletion strains, locus YMR223W, strain ubp8, hits give low values",1.03
same,normalized growth,"S. cerevisiae deletion strains, locus YMR231W, strain pep5, hits give low values",1.02
same,normalized growth,"S. cerevisiae deletion strains, locus YMR263W, strain SAP30, hits give low values",0.982
same,normalized growth,"S. cerevisiae deletion strains, locus YMR307W, strain GAS1, hits give low values",1.09
same,normalized growth,"S. cerevisiae deletion strains, locus YNL067W, strain RPL9B, hits give low values",0.973
same,normalized growth,"S. cerevisiae deletion strains, locus YNL071W, strain lat1, hits give low values",1.02
same,normalized growth,"S. cerevisiae deletion strains, locus YNL128W, strain TEP1, hits give low values",1
same,normalized growth,"S. cerevisiae deletion strains, locus YNL153C, strain GIM3, hits give low values",0.981
same,normalized growth,"S. cerevisiae deletion strains, locus YNL183C, strain NPR1, hits give low values",0.952
same,normalized growth,"S. cerevisiae deletion strains, locus YNL209W, strain ssb2, hits give low values",1
same,normalized growth,"S. cerevisiae deletion strains, locus YNL233W, strain BNI4, hits give low values",0.977
same,normalized growth,"S. cerevisiae deletion strains, locus YNL248C, strain rpa49, hits give low values",1.02
same,normalized growth,"S. cerevisiae deletion strains, locus YNL250W, strain rad50, hits give low values",0.981
same,normalized growth,"S. cerevisiae deletion strains, locus YNL271C, strain bni1, hits give low values",0.986
same,normalized growth,"S. cerevisiae deletion strains, locus YNL298W, strain CLA4, hits give low values",0.985
same,normalized growth,"S. cerevisiae deletion strains, locus YNL307C, strain MCK1, hits give low values",0.98
same,normalized growth,"S. cerevisiae deletion strains, locus YNL322C, strain KRE1 (second series), hits give low values",1.11 [resistant] (active)
same,normalized growth,"S. cerevisiae deletion strains, locus YNL322C, strain KRE1, hits give low values",0.99
same,normalized growth,"S. cerevisiae deletion strains, locus YNR049C, strain mso1, hits give low values",1
same,normalized growth,"S. cerevisiae deletion strains, locus YNR052C, strain pop2, hits give low values",0.996
same,normalized growth,"S. cerevisiae deletion strains, locus YOL006C, strain TOP1, hits give low values",0.953
same,normalized growth,"S. cerevisiae deletion strains, locus YOL012C, strain htz1",0.717
same,normalized growth,"S. cerevisiae deletion strains, locus YOL147C, strain pex11, hits give low values",0.99
same,normalized growth,"S. cerevisiae deletion strains, locus YOR001W, strain rrp6, hits give low values",1.02
same,normalized growth,"S. cerevisiae deletion strains, locus YOR061W, strain CKA2, hits give low values",0.999
same,normalized growth,"S. cerevisiae deletion strains, locus YOR069W, strain VPS5, hits give low values",0.996
same,normalized growth,"S. cerevisiae deletion strains, locus YOR070C, strain gyp1, hits give low values",1.02
same,normalized growth,"S. cerevisiae deletion strains, locus YOR080W, strain dia2, hits give low values",1.02
same,normalized growth,"S. cerevisiae deletion strains, locus YOR083W, strain WHI5, hits give low values",1.01
same,normalized growth,"S. cerevisiae deletion strains, locus YOR106W, strain vam3, hits give low values",0.988
same,normalized growth,"S. cerevisiae deletion strains, locus YOR136W, strain idh2, hits give low values",1.01
same,normalized growth,"S. cerevisiae deletion strains, locus YOR144C, strain elg1, hits give low values",0.994
same,normalized growth,"S. cerevisiae deletion strains, locus YOR184W, strain ser1, hits give low values",0.989
same,normalized growth,"S. cerevisiae deletion strains, locus YOR231W, strain MKK1, hits give low values",0.979
same,normalized growth,"S. cerevisiae deletion strains, locus YOR265W, strain rbl2, hits give low values",1.01
same,normalized growth,"S. cerevisiae deletion strains, locus YOR270C, strain vph1, hits give low values",1.04
same,normalized growth,"S. cerevisiae deletion strains, locus YOR290C, strain snf2, hits give low values",1.01
same,normalized growth,"S. cerevisiae deletion strains, locus YOR316C, strain cot1, hits give low values",0.985
same,normalized growth,"S. cerevisiae deletion strains, locus YPL051W, strain arl3, hits give low values",1.02
same,normalized growth,"S. cerevisiae deletion strains, locus YPL055C, strain LGE1, hits give low values",1.01
same,normalized growth,"S. cerevisiae deletion strains, locus YPL078C, strain atp4, hits give low values",1.02
same,normalized growth,"S. cerevisiae deletion strains, locus YPL106C, strain sse1, hits give low values",0.998
same,normalized growth,"S. cerevisiae deletion strains, locus YPL240C, strain hsp82, hits give low values",1.01
same,normalized growth,"S. cerevisiae deletion strains, locus YPL241C, strain CIN2, hits give low values",1
same,normalized growth,"S. cerevisiae deletion strains, locus YPL256C, strain CLN2, hits give low values",0.948
same,normalized growth,"S. cerevisiae deletion strains, locus YPR119W, strain clb2, hits give low values",0.99
same,normalized growth,"S. cerevisiae deletion strains, locus YPR141C, strain kar3, hits give low values",0.985
same,normalized growth,"S. cerevisiae deletion strains, locus YPR163C, strain tif3, hits give low values",0.99
same,normalized growth,"S. cerevisiae deletion strains, locus YPR167C, strain met16, hits give low values",0.989
same,normalized growth,"S. cerevisiae deletion strains, strain wtn01, hits give low values",0.989
same,normalized growth,"S. cerevisiae strains, strain wild type, hits give low values",1.01
